Data on 40 compounds can be found in PubChem BioAssay (NCATS).

Molecules are shown by their SMILES. Records with an inconclusive call do not appear. Unmarked numbers belong to inactive results. Activity calls are given as the source filed them. Calls come from the whole dose curve; as a rule, active = well fitted cell-killing curve with a large enough effect; inconclusive = small, poorly fitted or top-dose-only effect; inactive = flat fitted curve, though single readings scatter.
% is set by controls: 0 for no effect and ±100 for the full control effect; potency is the fitted concentration of half-maximal effect.

The assay can be described thus: qHTS of pediatric cancer cell lines to identify multiple opportunities for drug repurposing: Primary screen for control Hh wild type fibroblast cells (AID 1347106).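 For activity change, negative = cytotoxic: a drop in luminescence marks cytotoxicity and a rise apparent proliferation.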 Note: nearly all actives have a fitted effect of over 55% in size. The note with it: Hh wild-type fibroblast viability, CellTiter-Glo luminescence, 48 h; series mostly up to 46 µM; activity change, negative = cytotoxic: at the top concentration. The text has this: Drug repurposing or repositioning has been offered as a strategy for drug development in oncology programs. This approach has special potential for childhood cancers and other rare or orphan diseases, where the expected return on new drug development has been a disincentive to pharmaceuticals.
In this project we exploit the poly-pharmacology of drugs to discover new indications via phenotypic screening of a panel of 19 well-characterized cell lines derived from solid tumors seen in children and adolescents. The goal is to identify approved drugs with previously unrecognized anticancer properties that has the potential to reveal new mechanisms and biological processes involved in carcinogenesis or drug resistance. We employed a titration-based paradigm (quantitative high-throughput screening or qHTS), where all compounds were tested at multiple concentrations for their effect on cell viability. Concentration-response curves (CRCs) were derived directly from the primary screen, and both potency and efficacy values were used to identify compounds with robust bioactivity profiles. We screened the NIH Chemical Genomics Center (NCGC) Pharmaceutical Collection (NPC) and Mechanism Interrogation Plate (MIPE) small molecule collections of approved and investigational compounds against these cell lines; and measured metabolically active cells after 48 hours of compound treatment as a proxy for cell viability.
Assay Submitter: Nathalia J. Martinez, National Center for Advancing Translational Sciences, National Institutes of Health, Rockville, MD, USA; email: natalia.martinez@nih.gov
[1] Shen, M et al. Quantitative high-throughput phenotypic screening of pediatric cancer cell lines identifies multiple opportunities for drug repurposing. Oncotarget 2017 Dec 19;9(4):4758-4772. PMID 29435139.
The cells were obtained from University of North Carolina (UNC), Pediatric Preclinical Testing Program (PPT), and Coriell Institute (CI).
qHTS cell viability assay:
Cells were assayed in growth media at a density of 500-1,000 cells/well. Five microliters of cells were dispensed into 1,536-well, white, solid-bottom, TC-treated plates (Greiner Bio One) using a multidrop dispenser and incubated at 37 degrees C, 5% CO2, under a humidified atmosphere for 5 hours. Twenty-three nanoliters of compounds and controls (neutral control DMSO or positive control bortezomib at final concentration of 2.3 µM) were subsequently transferred by Kalypsys pintool. For primary screens, the MIPE collection was tested at 11-point dilutions (final concentrations range from 0.78 nM to 46 µM) and the NPC collection at 8-point dilutions (final concentrations range from 0.59 nM to 46 µM). Compounds tested in follow-up screens were assayed at 11-point dilutions. Cells were incubated for 48 hours, followed by addition of 3 µL of CellTiter-Glo (Promega). After a 15 min incubation at room temperature, samples were analyzed for luminescence intensity using a ViewLux High-throughput CCD imager equipped with clear filters.
In general terms: Quantitative high-throughput screening tests each substance at several concentrations.
For the compound `COc1ccc(C(c2ccc(OC)cc2)C(Cl)(Cl)Cl)cc1`, the “activity change, negative = cytotoxic” value is -0.714% [at 92.7 µM].
In the case of `CC=C(C)C(=O)N[C@@H](c1ccccc1)[C@@H](O)C(=O)O[C@H]1C[C@@]2(O)[C@@H](OC(=O)c3ccccc3)[C@@H]3[C@]4(OC(C)=O)CO[C@@H]4C[C@H](O)[C@@]3(C)C(=O)[C@H](OC(C)=O)C(=C1C)C2(C)C`, the “activity change, negative = cytotoxic” value was -16.3%.
Consider `CC[C@@H]1[C@@H](C)O[C@@](O)([C@@H](C)[C@H](O)[C@H](C)[C@H]2OC(=O)C=CC=C[C@@H](C)[C@@H]([C@@H](C)[C@@H](O)[C@H](C)[C@@]3(O)C[C@H](O[C@H]4C[C@H](O)[C@H](O)[C@H](C)O4)[C@H](CC)[C@@H](C)O3)OC(=O)C=CC=C[C@@H]2C)C[C@H]1O[C@H]1C[C@H](O)[C@H](O)[C@H](C)O1`, for which the Potency is 9.35 µM (active).
As for `CC(=O)O[C@@]12CO[C@H]1C[C@H](O)[C@@]1(C)C(=O)[C@H](O)C3=C(C)[C@@H](O)C[C@@](O)([C@@H](OC(=O)c4ccccc4)[C@@H]21)C3(C)C`, the “activity change, negative = cytotoxic” value is -12.1%.
On the same count and under the same terms, the value for `CC(C)Oc1cccc(NC(=O)c2ccccc2C(F)(F)F)c1` was -5.85% [at 92.7 µM].
On the same count and under the same terms, with `COc1ccc(C(=O)c2c(C)n(CCN3CCOCC3)c3cc(I)ccc23)cc1` the figure was 3.95%.
On the same count and under the same terms, with `CCC(=O)O[C@@H]1C=C2CCC3C(CCC4(C)C3CC[C@@H]4OC(=O)CC)C2CC1` (stereo not given in full) the figure was 0.828%.
As to `C=C1C[C@H]2[C@H]3CCC(=O)[C@@]3(C)CC[C@@H]2[C@@]2(C)C=CC(=O)C=C12`, the “activity change, negative = cytotoxic” value is 4.19%.
Take `O=C(O)COc1nc(Cl)c(Cl)cc1Cl`: the “activity change, negative = cytotoxic” value was 17.5% [at 92.7 µM].
On the same count and under the same terms, with `CCCN(CCC)c1c([N+](=O)[O-])cc(S(N)(=O)=O)cc1[N+](=O)[O-]` the figure was -4.83% [at 92.7 µM]; with `O=S(=O)(O)C(F)(F)C(F)(F)C(F)(F)C(F)(F)F`, 10.6% [at 92.7 µM].
The same measure, in the same setting: with `O=C(Nc1ccccc1-c1ccc(Cl)cc1)c1cccnc1Cl` the figure was 10% [at 92.7 µM]; with `CCC1(CCC(C)C)C(=O)NC(=O)NC1=O`, 5.67% [at 92.7 µM].
The same measure, in the same setting: the value for `CC(C)(C)[C@]1(O)C[C@@H]2OC(=O)C[C@@]23C(=O)O[C@@H]2OC(=O)[C@H](O)C213` (stereo not given in full) was 9.21%.
As for `CCCC[N+]1(C)[C@H]2CC(OC(=O)[C@H](CO)c3ccccc3)C[C@H]1[C@H]1O[C@H]12` (stereo not given in full), the “activity change, negative = cytotoxic” value is 7.55%.
Still for that read-out and setting: the value for `CC(C)[C@]12O[C@@H]1[C@@H]1O[C@]13[C@]1(O[C@H]1C[C@@H]1C4=C(CC[C@@]13C)C(=O)OC4)[C@H]2O` was -46.7%; that for `O=S(=O)(F)Cc1ccccc1` was -7%.
Same read-out and setting: with `CCOC(=O)Nc1ccc(NCc2ccc(F)cc2)cc1N` the figure was -15.8%; with `O=[N+]([O-])c1ccc([As](=O)(O)O)cc1`, 7.45%; with `O=C(N[C@@H](COc1ccc2[nH]c(=O)[nH]c2c1)c1ccccc1)c1cccn(Cc2ccc(F)c(F)c2)c1=O`, 11.9%.
Still for that read-out and setting: the value for `Cc1c(C(=O)Nc2cccc(C(F)(F)F)c2)cc(-c2ccccc2)n1CCCN1CCOCC1` was 0.0504%; that for `CC[N+]1(CCOC(=O)C(O)(c2ccccc2)c2ccccc2)CCCCC1` was 1.04%.
Take `CCCCC(CC)COC(=O)c1ccccc1C(=O)OCC(CC)CCCC` (stereo not given): the “activity change, negative = cytotoxic” value is 9.58% [at 92.7 µM].
Same read-out and setting: the value for `CCCCCCCCc1ccc(O)cc1` was 7.25% [at 92.7 µM]; that for `COCC1(CO)C(=O)C2CCN1CC2` (stereo not given) was -1.77%; that for `Cc1ccc(Cl)c(O)c1` was 2.6%.
Consider `CCN1C[C@]2(OC(=O)c3ccccc3NC(C)=O)CC[C@H](OC)[C@@]34[C@H]5CC6[C@@H](OC)C[C@](O)(C(C[C@@H]23)[C@@H]14)[C@@]5(O)[C@@H]6OC`, for which the “activity change, negative = cytotoxic” value is 5.81%.
Same read-out and setting: with `C[C@@H]1CC[C@H]2[C@@H](C)C(=O)O[C@@H]3O[C@@]4(C)CC[C@H]1[C@]32OO4` the figure was 3.73%; with `COCCOCCO`, 2.13% [at 92.7 µM]; with `CC(C)(C)C(O)C(Oc1ccc(Cl)cc1)n1cncn1` (stereo not given), -4.57% [at 92.7 µM].
On to `N=c1c2c(-c3ccccc3)c(-c3ccccc3)n(Cc3ccccc3)c2ncn1C1CCC(O)CC1` (stereo not given), for which the “activity change, negative = cytotoxic” value is -2.83%.
Still for that read-out and setting: the value for `COc1nn(CSP(=S)(OC)OC)c(=O)s1` was -10.2% [at 92.7 µM]; that for `O=S(=O)(c1ccc(Cl)cc1)c1ccc(Cl)cc1` was 1.65% [at 92.7 µM].
Still for that read-out and setting: the value for `CC(C)(C)NC[C@H](O)c1ccc(O)cc1Cl` was -2%; that for `COC(=O)c1cncn1C(C)c1ccccc1` (stereo not given) was 1.48%.
The same measure, in the same setting: the value for `CC(C)NCC(O)c1ccc([N+](=O)[O-])cc1` (stereo not given) was -1.12%; that for `CCCN1CCO[C@@H]2c3cc(O)ccc3OC[C@@H]21` was 10.6%; that for `C[C@]12CCC(=O)C(O)=C1CC[C@@H]1[C@H]3CCC(=O)[C@@]3(C)CC[C@@H]12` was 14.5%.
For `O=c1[nH]c2ccccc2n1C1CCN(Cc2ccc(-c3[nH]c4cc5ncnc5cc4nc3-c3ccccc3)cc2)CC1`, the “activity change, negative = cytotoxic” value is 16.9%.
The same measure, in the same setting: the value for `COC[C@H]1OC(=O)c2coc3c2[C@@]1(C)C1=C(C3=O)[C@@H]2CC[C@H](O)[C@@]2(C)C[C@@H]1OC(C)=O` was -8.43%.
